{
  "source": "the supplement of paper PMC11732987",
  "about": "“Enantioselective OTUD7B fragment discovery through chemoproteomics screening and high-throughput optimisation” (Communications Chemistry, 2025)",
  "assay_in_all_cases": "log2 ratio of Biotin-Ahx-Ub-VS probe labelling (fragment/DMSO); higher = less target engagement (more negative = stronger competition), active = hit call of the paper (q ≤ 0.05, log2 ratio ≤ -1)",
  "conditions_in_all_cases": "compound concentration: 200 uM; treatment time: 3 h",
  "key": {"USP19": {"molecular_target": "T1, USP19 (UniProt O94966)", "T1 sequence (whole entry)": "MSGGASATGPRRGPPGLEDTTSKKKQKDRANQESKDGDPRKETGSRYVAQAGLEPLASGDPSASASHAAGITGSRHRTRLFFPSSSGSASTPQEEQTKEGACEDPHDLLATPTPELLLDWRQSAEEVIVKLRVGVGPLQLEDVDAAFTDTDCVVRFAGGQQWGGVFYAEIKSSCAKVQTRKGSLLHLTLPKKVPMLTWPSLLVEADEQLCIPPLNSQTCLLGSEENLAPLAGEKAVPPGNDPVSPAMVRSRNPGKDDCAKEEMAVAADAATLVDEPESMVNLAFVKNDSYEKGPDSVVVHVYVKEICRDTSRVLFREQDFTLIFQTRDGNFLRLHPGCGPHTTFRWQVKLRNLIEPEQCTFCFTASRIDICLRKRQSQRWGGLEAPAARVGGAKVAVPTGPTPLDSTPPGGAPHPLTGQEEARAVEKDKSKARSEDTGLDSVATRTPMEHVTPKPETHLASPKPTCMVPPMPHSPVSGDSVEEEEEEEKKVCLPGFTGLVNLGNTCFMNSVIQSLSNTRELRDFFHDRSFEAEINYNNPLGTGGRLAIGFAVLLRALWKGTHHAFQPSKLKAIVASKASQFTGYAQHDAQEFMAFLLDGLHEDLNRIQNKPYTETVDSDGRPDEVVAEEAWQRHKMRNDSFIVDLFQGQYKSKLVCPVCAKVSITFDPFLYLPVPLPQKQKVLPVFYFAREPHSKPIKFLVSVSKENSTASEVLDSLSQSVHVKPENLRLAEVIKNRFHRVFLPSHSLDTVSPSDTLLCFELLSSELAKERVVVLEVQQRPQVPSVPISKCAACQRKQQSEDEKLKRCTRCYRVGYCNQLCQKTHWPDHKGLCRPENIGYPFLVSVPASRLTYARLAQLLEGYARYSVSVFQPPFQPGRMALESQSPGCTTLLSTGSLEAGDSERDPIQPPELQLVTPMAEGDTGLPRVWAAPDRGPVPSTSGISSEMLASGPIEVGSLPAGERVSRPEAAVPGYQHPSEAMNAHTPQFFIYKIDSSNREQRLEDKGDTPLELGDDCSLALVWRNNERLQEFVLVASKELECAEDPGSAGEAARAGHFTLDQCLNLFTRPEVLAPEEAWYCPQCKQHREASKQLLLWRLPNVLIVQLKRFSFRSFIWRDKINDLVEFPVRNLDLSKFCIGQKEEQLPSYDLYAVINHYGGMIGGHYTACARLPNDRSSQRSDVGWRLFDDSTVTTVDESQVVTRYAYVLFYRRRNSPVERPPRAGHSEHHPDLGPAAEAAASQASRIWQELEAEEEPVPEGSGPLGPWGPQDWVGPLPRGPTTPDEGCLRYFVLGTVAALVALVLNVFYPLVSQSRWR", "outline": "(§1)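 Values give the average log2 ratio of fragment to vehicle, assessed by unpaired t-test on global-median-normalised Spectronaut label-free quantities. Proteins needed ≥2 unique peptides. HEK293T lysate (495 µg per sample) was treated in triplicate with fragment at 200 µM or vehicle for 3 h and then with Biotin-Ahx-Ub-VS at 0.5 µM final for 1 h. Labelled DUBs were NeutrAvidin-enriched, digested and run by diaPASEF LC-MS/MS.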"}, "USP22": {"molecular_target": "T2, USP22 (UniProt Q9UPT9)", "T2 sequence (whole entry)": "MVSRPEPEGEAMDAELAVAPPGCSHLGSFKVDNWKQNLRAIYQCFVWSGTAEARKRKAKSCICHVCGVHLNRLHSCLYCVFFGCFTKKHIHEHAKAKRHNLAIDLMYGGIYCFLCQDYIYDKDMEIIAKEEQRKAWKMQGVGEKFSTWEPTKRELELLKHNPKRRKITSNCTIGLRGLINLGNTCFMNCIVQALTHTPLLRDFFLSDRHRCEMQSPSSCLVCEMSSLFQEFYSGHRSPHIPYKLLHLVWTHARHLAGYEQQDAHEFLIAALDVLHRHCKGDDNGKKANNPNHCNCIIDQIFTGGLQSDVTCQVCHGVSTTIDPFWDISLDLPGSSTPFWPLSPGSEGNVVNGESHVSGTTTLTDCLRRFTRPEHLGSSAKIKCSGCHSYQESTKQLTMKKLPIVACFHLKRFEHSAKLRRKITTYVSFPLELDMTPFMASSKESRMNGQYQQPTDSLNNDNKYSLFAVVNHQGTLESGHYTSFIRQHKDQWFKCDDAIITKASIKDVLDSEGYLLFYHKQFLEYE", "outline": "as §1"}, "USP24": {"molecular_target": "USP24 (UniProt Q9UPU5)", "sequence (Q9UPU5 whole entry)": "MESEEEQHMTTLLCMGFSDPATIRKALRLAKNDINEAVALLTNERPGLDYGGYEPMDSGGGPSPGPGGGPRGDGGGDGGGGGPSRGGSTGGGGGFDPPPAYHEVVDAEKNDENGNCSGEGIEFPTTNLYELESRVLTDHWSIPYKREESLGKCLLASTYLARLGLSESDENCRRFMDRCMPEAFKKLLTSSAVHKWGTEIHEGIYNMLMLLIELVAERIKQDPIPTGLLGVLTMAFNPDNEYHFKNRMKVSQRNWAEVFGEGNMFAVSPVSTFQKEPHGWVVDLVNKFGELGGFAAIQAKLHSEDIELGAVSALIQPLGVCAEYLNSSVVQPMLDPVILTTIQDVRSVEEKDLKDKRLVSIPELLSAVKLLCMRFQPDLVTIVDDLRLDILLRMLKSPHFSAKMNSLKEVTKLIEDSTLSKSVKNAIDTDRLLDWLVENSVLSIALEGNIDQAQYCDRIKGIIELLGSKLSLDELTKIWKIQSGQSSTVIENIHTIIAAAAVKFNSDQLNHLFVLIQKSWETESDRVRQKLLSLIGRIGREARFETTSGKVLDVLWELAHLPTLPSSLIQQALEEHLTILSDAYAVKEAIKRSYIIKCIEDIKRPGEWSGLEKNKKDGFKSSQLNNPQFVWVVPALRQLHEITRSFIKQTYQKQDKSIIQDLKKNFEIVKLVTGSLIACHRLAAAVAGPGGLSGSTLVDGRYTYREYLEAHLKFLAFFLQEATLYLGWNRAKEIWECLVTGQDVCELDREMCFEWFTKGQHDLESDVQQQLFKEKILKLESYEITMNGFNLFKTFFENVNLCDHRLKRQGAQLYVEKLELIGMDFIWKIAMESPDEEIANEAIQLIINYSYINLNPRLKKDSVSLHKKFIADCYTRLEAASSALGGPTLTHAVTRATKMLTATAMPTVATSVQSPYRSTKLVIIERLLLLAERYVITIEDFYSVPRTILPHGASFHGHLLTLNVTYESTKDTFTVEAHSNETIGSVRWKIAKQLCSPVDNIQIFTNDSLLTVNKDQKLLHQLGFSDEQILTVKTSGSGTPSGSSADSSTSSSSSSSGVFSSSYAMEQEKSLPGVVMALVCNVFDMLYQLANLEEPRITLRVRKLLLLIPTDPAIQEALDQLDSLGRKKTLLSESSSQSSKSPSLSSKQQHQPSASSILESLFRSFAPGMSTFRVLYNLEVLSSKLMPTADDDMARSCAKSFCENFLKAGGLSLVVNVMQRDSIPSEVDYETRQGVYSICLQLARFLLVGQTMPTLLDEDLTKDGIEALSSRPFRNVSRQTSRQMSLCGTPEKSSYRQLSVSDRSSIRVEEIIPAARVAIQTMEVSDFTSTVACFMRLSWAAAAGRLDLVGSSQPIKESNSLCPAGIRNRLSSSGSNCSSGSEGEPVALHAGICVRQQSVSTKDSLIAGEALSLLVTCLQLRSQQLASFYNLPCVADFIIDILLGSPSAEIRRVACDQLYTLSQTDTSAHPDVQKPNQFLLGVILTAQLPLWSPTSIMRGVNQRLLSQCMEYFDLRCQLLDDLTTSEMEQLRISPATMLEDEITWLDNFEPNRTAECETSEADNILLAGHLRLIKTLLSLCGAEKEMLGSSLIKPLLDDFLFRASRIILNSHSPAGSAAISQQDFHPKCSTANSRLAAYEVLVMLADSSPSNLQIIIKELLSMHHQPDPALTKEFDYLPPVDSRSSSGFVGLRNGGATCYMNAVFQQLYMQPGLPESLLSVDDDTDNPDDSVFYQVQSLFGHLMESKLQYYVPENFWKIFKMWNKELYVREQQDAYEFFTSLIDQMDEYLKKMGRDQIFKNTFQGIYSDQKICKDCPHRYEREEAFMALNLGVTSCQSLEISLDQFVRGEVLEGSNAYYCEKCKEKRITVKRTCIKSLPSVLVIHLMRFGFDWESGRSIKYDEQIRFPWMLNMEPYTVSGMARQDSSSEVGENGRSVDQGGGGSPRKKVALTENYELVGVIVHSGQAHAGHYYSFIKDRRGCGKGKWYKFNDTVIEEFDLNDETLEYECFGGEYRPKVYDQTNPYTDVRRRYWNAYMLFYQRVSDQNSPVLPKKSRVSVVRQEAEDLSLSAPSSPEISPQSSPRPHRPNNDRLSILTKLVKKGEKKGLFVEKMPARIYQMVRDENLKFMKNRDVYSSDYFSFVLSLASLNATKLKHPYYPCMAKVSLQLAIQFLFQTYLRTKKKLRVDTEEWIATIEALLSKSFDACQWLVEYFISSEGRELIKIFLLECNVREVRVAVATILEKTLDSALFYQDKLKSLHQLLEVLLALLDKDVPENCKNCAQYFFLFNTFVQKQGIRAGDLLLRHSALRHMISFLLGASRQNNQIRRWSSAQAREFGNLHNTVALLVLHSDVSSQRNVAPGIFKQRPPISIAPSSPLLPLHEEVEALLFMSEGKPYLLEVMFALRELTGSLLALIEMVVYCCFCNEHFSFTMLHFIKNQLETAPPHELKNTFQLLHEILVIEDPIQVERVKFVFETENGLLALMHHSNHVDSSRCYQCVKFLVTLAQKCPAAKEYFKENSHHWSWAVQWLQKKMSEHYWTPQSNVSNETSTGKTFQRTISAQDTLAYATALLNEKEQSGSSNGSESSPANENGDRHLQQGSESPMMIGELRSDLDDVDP", "outline": "as §1"}, "USP25": {"molecular_target": "T3, USP25 (UniProt Q9UHP3)", "T3 sequence (whole entry)": "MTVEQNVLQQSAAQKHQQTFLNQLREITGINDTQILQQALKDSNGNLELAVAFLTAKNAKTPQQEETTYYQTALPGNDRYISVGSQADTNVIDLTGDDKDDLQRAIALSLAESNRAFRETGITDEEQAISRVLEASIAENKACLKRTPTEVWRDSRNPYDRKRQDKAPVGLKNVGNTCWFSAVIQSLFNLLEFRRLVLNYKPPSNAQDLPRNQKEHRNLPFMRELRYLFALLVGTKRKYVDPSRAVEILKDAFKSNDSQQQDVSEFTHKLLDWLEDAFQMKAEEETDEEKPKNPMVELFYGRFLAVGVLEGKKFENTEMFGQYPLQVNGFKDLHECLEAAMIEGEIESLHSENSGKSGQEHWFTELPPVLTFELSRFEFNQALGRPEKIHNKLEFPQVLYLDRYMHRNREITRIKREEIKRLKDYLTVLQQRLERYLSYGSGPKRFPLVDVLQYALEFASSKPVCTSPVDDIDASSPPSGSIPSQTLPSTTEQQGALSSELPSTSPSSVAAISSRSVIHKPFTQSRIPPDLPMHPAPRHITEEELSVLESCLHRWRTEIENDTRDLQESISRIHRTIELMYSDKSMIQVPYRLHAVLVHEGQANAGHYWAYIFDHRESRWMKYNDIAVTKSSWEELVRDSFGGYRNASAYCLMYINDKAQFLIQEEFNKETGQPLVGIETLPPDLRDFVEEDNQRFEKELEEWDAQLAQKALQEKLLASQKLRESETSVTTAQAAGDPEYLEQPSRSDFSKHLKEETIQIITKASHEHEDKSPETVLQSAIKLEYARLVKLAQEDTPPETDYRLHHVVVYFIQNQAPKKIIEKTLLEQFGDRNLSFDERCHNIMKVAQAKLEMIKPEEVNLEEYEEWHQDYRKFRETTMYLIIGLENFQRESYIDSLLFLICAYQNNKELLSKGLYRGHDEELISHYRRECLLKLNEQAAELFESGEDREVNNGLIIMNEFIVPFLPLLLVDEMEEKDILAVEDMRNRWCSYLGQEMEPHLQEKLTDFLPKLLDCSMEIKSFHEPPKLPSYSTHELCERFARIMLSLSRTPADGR", "outline": "as §1"}, "USP28": {"molecular_target": "T4, USP28 (UniProt Q96RU2)", "T4 sequence (whole entry)": "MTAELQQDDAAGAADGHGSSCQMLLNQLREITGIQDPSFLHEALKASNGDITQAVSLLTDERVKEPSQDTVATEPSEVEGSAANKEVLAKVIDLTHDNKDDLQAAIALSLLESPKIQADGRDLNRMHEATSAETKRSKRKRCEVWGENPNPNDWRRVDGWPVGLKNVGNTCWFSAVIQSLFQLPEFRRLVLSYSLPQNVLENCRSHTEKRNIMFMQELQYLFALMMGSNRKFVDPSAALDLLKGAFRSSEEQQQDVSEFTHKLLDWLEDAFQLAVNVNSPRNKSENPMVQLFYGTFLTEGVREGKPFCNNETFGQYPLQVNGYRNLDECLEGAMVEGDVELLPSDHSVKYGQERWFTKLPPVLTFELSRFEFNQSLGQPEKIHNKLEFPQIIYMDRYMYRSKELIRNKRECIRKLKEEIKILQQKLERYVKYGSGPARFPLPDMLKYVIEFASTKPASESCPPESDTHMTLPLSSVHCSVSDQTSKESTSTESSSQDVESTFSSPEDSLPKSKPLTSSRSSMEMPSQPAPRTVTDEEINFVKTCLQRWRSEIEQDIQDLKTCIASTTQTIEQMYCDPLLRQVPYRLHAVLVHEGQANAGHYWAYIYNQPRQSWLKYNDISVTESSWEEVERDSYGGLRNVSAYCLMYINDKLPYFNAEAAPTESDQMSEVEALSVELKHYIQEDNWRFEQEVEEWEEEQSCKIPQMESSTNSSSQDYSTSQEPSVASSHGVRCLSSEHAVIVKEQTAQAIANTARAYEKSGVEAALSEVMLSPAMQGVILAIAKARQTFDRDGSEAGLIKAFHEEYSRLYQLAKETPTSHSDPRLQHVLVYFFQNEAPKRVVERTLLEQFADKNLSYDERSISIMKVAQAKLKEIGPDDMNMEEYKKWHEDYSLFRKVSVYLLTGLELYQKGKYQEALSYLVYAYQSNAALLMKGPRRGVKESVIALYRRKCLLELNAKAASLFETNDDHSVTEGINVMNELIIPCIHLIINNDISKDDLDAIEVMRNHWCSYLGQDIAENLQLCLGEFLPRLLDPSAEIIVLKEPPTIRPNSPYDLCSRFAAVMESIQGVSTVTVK", "outline": "as §1"}},
  "note": "A number with no mark means an inactive call.",
  "data": [
    {"compound": "Cc1conc1C1CN(C(=O)CCl)C1", "values": [
      {"measurement": "log2 ratio of Biotin-Ahx-Ub-VS probe labelling", "setting": "USP19", "value": "-1.19 (active)"},
      {"measurement": "log2 ratio of Biotin-Ahx-Ub-VS probe labelling", "setting": "USP22", "value": -0.421},
      {"measurement": "log2 ratio of Biotin-Ahx-Ub-VS probe labelling", "setting": "USP24", "value": "-1.11 (active)"},
      {"measurement": "log2 ratio of Biotin-Ahx-Ub-VS probe labelling", "setting": "USP25", "value": -0.81},
      {"measurement": "log2 ratio of Biotin-Ahx-Ub-VS probe labelling", "setting": "USP28", "value": "-1.16 (active)"}
    ]}
  ]
}
